# Measured values: paper PMC5540273 (PLoS ONE, 2017)
# Read-outs that look alike come from different tables or passages of the source.
# What was measured:
# [1] = system: FGFR1; details: concentration: 1 μM,replicates: in singlicate; n = 1
# [2] = system: FGFR2; details: concentration: 1 μM,replicates: in singlicate; n = 1
# [3] = system: FGFR3; details: concentration: 1 μM,replicates: in singlicate; n = 1
# [4] = system: FGFR4; details: concentration: 1 μM,replicates: in singlicate; n = 1
# [5] = system: FGR; details: concentration: 1 μM,replicates: in singlicate; n = 1
# [6] = system: FLT1; details: concentration: 1 μM,replicates: in singlicate; n = 1
# [7] = system: FLT3-autoinhibited; details: concentration: 1 μM,replicates: in singlicate; n = 1
# [8] = system: FLT3; details: concentration: 1 μM,replicates: in singlicate; n = 1
# [9] = system: FLT4; details: concentration: 1 μM,replicates: in singlicate; n = 1
# [10] = system: FRK; details: concentration: 1 μM,replicates: in singlicate; n = 1
# [11] = system: FYN; details: concentration: 1 μM,replicates: in singlicate; n = 1
# [12] = system: GAK; details: concentration: 1 μM,replicates: in singlicate; n = 1
# [13] = system: T1, GCN2(Kin.Dom.2,S808G); details: concentration: 1 μM,replicates: in singlicate; n = 1
# T1 construct: gene EIF2AK4
# [14] = system: GRK1; details: concentration: 1 μM,replicates: in singlicate; n = 1
# [15] = system: T2, GRK2; details: concentration: 1 μM,replicates: in singlicate; n = 1
# T2 construct: gene ADRBK1
# [16] = system: T3, GRK3; details: concentration: 1 μM,replicates: in singlicate; n = 1
# T3 construct: gene ADRBK2
# [17] = system: GRK4; details: concentration: 1 μM,replicates: in singlicate; n = 1
# [18] = system: GRK7; details: concentration: 1 μM,replicates: in singlicate; n = 1
# [19] = system: GSK3A; details: concentration: 1 μM,replicates: in singlicate; n = 1
# [20] = system: GSK3B; details: n = 1
# [21] = concentration: 1 μM,replicates: in singlicate
# 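Further: KINOMEscan kinase panel screen.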
smiles,measurement,setting,value
CC(C)c1nc(-c2cccc(NS(=O)(=O)c3ccccc3)c2)c(-c2ccnc(Nc3ccc4c(c3)CN(C)CC4)n2)s1 [GSK1649598],%Inh,[1],68%
same,%Inh,[2],6%
same,%Inh,[3],35%
same,%Inh,[4],0%
same,%Inh,[5],97.4%
same,%Inh,[6],98.2%
same,%Inh,[7],40%
same,%Inh,[8],90.3%
same,%Inh,[9],99.6%
same,%Inh,[10],98.2%
same,%Inh,[11],98.7%
same,%Inh,[12],87%
same,%Inh,[13],100%
same,%Inh,[14],0%
same,%Inh,[15],0%
same,%Inh,[16],0%
same,%Inh,[17],0%
same,%Inh,[18],0%
same,%Inh,[19],61%
same,%Inh,[20]; [21],24%
COC(=O)Nc1nc2cc(Oc3ccc(NC(=O)Nc4cc(C(F)(F)F)ccc4Cl)cc3)ccc2[nH]1.Cl [GW697465],%Inh,[1],4%
same,%Inh,[2],34%
same,%Inh,[3],95.8%
same,%Inh,[4],1%
same,%Inh,[5],13%
same,%Inh,[6],98.8%
same,%Inh,[7],0%
same,%Inh,[8],99.1%
same,%Inh,[9],99.4%
same,%Inh,[10],91.8%
same,%Inh,[11],9%
same,%Inh,[12],0%
same,%Inh,[13],8%
same,%Inh,[14],0%
same,%Inh,[15],0%
same,%Inh,[16],65%
same,%Inh,[17],0%
same,%Inh,[18],0%
same,%Inh,[19],12%
same,%Inh,[20]; [21],0%
Cn1ccc2ncnc(Oc3ccc(NC(=O)Nc4cncc(C(F)(F)F)c4)c(Cl)c3)c21,%Inh,[2],0%
same,%Inh,[3],0%
same,%Inh,[4],0%
same,%Inh,[5],0%
same,%Inh,[6],94.5%
same,%Inh,[7],0%
same,%Inh,[8],95.7%
same,%Inh,[9],99.7%
same,%Inh,[10],72%
same,%Inh,[11],0%
same,%Inh,[12],0%
same,%Inh,[13],0%
same,%Inh,[14],4%
same,%Inh,[15],0%
same,%Inh,[16],0%
same,%Inh,[17],11%
same,%Inh,[18],0%
same,%Inh,[19],0%
same,%Inh,[20]; [21],0%
CCOC(=O)N1CCC(n2cnc(-c3ccc(F)cc3)c2-c2ccnc(N)n2)CC1 [SB-219952],%Inh,[1],0%
same,%Inh,[2],12%
same,%Inh,[3],12%
same,%Inh,[4],0%
same,%Inh,[5],0%
same,%Inh,[6],33%
same,%Inh,[7],14%
same,%Inh,[8],24%
same,%Inh,[9],0%
same,%Inh,[10],2%
same,%Inh,[11],0%
same,%Inh,[12],59%
same,%Inh,[13],44%
same,%Inh,[14],0%
same,%Inh,[15],8%
same,%Inh,[16],0%
same,%Inh,[17],32%
same,%Inh,[18],20%
same,%Inh,[19],0%
same,%Inh,[20]; [21],37%
C[C@@H](Oc1cc(-n2cnc3ccc(-c4ccncc4)cc32)sc1C(N)=O)c1ccccc1Cl [GSK483724],%Inh,[1],11%
same,%Inh,[2],6%
same,%Inh,[3],29%
same,%Inh,[4],15%
same,%Inh,[5],27%
same,%Inh,[6],35%
same,%Inh,[7],6%
same,%Inh,[8],53%
same,%Inh,[9],37%
same,%Inh,[10],14%
same,%Inh,[11],44%
same,%Inh,[12],49%
same,%Inh,[13],0%
same,%Inh,[14],53%
same,%Inh,[15],7%
same,%Inh,[16],32%
same,%Inh,[17],21%
same,%Inh,[18],0%
same,%Inh,[19],76%
same,%Inh,[20]; [21],15%
C[C@@H]1CNc2c(sc3ccc4nc(-c5ccc(O)cc5)ccc4c23)C(=O)N1,%Inh,[1],14%
same,%Inh,[2],16%
same,%Inh,[3],12%
same,%Inh,[4],31%
same,%Inh,[5],0%
same,%Inh,[6],6%
same,%Inh,[7],6%
same,%Inh,[8],16%
same,%Inh,[9],0%
same,%Inh,[10],0%
same,%Inh,[11],4%
same,%Inh,[12],0%
same,%Inh,[13],12%
same,%Inh,[14],41%
same,%Inh,[15],0%
same,%Inh,[16],0%
same,%Inh,[17],28%
same,%Inh,[18],24%
same,%Inh,[19],9%
same,%Inh,[20]; [21],0%
N#Cc1cccc(C(=O)NC2CCN(c3ccnc(Nc4ccc(F)cc4)n3)C2)c1 (stereo not drawn) [GSK1379708],%Inh,[1],7%
same,%Inh,[2],0%
same,%Inh,[3],0%
same,%Inh,[4],1%
same,%Inh,[5],18%
same,%Inh,[6],20%
same,%Inh,[7],0%
same,%Inh,[8],0%
same,%Inh,[9],20%
same,%Inh,[10],6%
same,%Inh,[11],30%
same,%Inh,[12],0%
same,%Inh,[13],9%
same,%Inh,[14],0%
same,%Inh,[15],0%
same,%Inh,[16],0%
same,%Inh,[17],2%
same,%Inh,[18],0%
same,%Inh,[19],0%
same,%Inh,[20]; [21],0%
O=C(Nc1ccccc1)c1cccc(Oc2ccc3nccn3n2)c1,%Inh,[1],41%
same,%Inh,[2],19%
same,%Inh,[3],20%
same,%Inh,[4],0%
same,%Inh,[5],10%
same,%Inh,[6],79%
same,%Inh,[7],16%
same,%Inh,[8],0%
same,%Inh,[9],5%
same,%Inh,[10],0%
same,%Inh,[11],1%
same,%Inh,[12],8%
same,%Inh,[13],0%
same,%Inh,[14],0%
same,%Inh,[15],0%
same,%Inh,[16],26%
same,%Inh,[17],0%
same,%Inh,[18],0%
same,%Inh,[19],0%
same,%Inh,[20]; [21],0%
CC(C)S(=O)(=O)N1CCN(Cc2ccc3c(c2)nc(NC(=O)c2ccsc2)n3C[C@H](O)c2ccccc2)CC1 [GW635815],%Inh,[1],12%
same,%Inh,[2],16%
same,%Inh,[3],0%
same,%Inh,[4],8%
same,%Inh,[5],74%
same,%Inh,[6],71%
same,%Inh,[7],90.4%
same,%Inh,[8],98%
same,%Inh,[9],0%
same,%Inh,[10],3%
same,%Inh,[11],73%
same,%Inh,[12],0%
same,%Inh,[13],10%
same,%Inh,[14],35%
same,%Inh,[15],0%
same,%Inh,[16],8%
same,%Inh,[17],7%
same,%Inh,[18],10%
same,%Inh,[19],2%
same,%Inh,[20]; [21],0%
CCN1CCN(CCCC(=O)Nc2n[nH]c3nc(-c4ccc(O)cc4)c(Br)cc23)CC1 [SB-731579],%Inh,[1],0%
same,%Inh,[2],0%
same,%Inh,[3],0%
same,%Inh,[4],0%
same,%Inh,[5],0%
same,%Inh,[6],0%
same,%Inh,[7],0%
same,%Inh,[8],61%
same,%Inh,[9],0%
same,%Inh,[10],0%
same,%Inh,[11],4%
same,%Inh,[12],0%
same,%Inh,[13],0%
same,%Inh,[14],0%
same,%Inh,[15],0%
same,%Inh,[16],25%
same,%Inh,[17],21%
same,%Inh,[18],0%
same,%Inh,[19],99.5%
same,%Inh,[20]; 1 µM,98.5%
CCn1c(-c2nonc2N)nc2cncc(CNC3CCNCC3)c21.Cl [SB-747651],%Inh,[1],0%
same,%Inh,[2],0%
same,%Inh,[3],5%
same,%Inh,[4],6%
same,%Inh,[5],1%
same,%Inh,[6],8%
same,%Inh,[7],3%
same,%Inh,[8],0%
same,%Inh,[9],10%
same,%Inh,[10],0%
same,%Inh,[11],43%
same,%Inh,[12],19%
same,%Inh,[13],6%
same,%Inh,[14],5%
same,%Inh,[15],0%
same,%Inh,[16],59%
same,%Inh,[17],0%
same,%Inh,[18],0%
same,%Inh,[19],37%
same,%Inh,[20]; [21],24%
C[C@@H]1CCN(C(=O)N2CCCC2)C[C@@H]1N(C)c1ncnc2[nH]ccc12,%Inh,[1],13%
same,%Inh,[2],9%
same,%Inh,[3],20%
same,%Inh,[4],3%
same,%Inh,[5],29%
same,%Inh,[6],21%
same,%Inh,[7],18%
same,%Inh,[8],38%
same,%Inh,[9],6%
same,%Inh,[10],0%
same,%Inh,[11],59%
same,%Inh,[12],0%
same,%Inh,[13],1%
same,%Inh,[14],17%
same,%Inh,[15],25%
same,%Inh,[16],36%
same,%Inh,[17],17%
same,%Inh,[18],8%
same,%Inh,[19],2%
same,%Inh,[20]; [21],26%
Cl.c1ccc(Oc2ccc(Nc3ccnc4cc(-c5ccc(CN6CCNCC6)o5)ccc34)cc2)nc1 [GW567142],%Inh,[1],0%
same,%Inh,[2],0%
same,%Inh,[3],0%
same,%Inh,[4],0%
same,%Inh,[5],74%
same,%Inh,[6],8%
same,%Inh,[7],41%
same,%Inh,[8],90.4%
same,%Inh,[9],6%
same,%Inh,[10],7%
same,%Inh,[11],82%
same,%Inh,[12],68%
same,%Inh,[13],0%
same,%Inh,[14],0%
same,%Inh,[15],10%
same,%Inh,[16],0%
same,%Inh,[17],0%
same,%Inh,[18],0%
same,%Inh,[19],19%
same,%Inh,[20]; [21],0%
Cc1n[nH]c2cc(Nc3ccnc(Nc4cccc(CN5CCOCC5)c4)n3)ccc12 [GW682569],%Inh,[1],15%
same,%Inh,[2],0%
same,%Inh,[3],32%
same,%Inh,[4],0%
same,%Inh,[5],49%
same,%Inh,[6],70%
same,%Inh,[7],18%
same,%Inh,[8],68%
same,%Inh,[9],65%
same,%Inh,[10],0%
same,%Inh,[11],75%
same,%Inh,[12],74%
same,%Inh,[13],39%
same,%Inh,[14],5%
same,%Inh,[15],31%
same,%Inh,[16],24%
same,%Inh,[17],64%
same,%Inh,[18],0%
same,%Inh,[19],0%
same,%Inh,[20]; [21],15%
Cn1ccc2ncnc(Oc3ccc(NC(=O)Nc4ccnc(C(F)(F)F)c4)c(Cl)c3)c21,%Inh,[2],5%
same,%Inh,[3],0%
same,%Inh,[4],0%
same,%Inh,[5],2%
same,%Inh,[6],94.5%
same,%Inh,[7],0%
same,%Inh,[8],64%
same,%Inh,[9],97.4%
same,%Inh,[10],2%
same,%Inh,[11],0%
same,%Inh,[12],0%
same,%Inh,[13],10%
same,%Inh,[14],0%
same,%Inh,[15],0%
same,%Inh,[16],29%
same,%Inh,[17],100%
same,%Inh,[18],0%
same,%Inh,[19],11%
same,%Inh,[20]; [21],0%
COc1ccc(Nc2nccc(N3CCC(NC(=O)c4cccc(C#N)c4)C3)n2)cc1 (stereo not drawn) [GSK1379730],%Inh,[1],13%
same,%Inh,[2],19%
same,%Inh,[3],4%
same,%Inh,[4],6%
same,%Inh,[5],0%
same,%Inh,[6],24%
same,%Inh,[7],0%
same,%Inh,[8],18%
same,%Inh,[9],22%
same,%Inh,[10],0%
same,%Inh,[11],0%
same,%Inh,[12],0%
same,%Inh,[13],2%
same,%Inh,[14],0%
same,%Inh,[15],3%
same,%Inh,[16],8%
same,%Inh,[17],0%
same,%Inh,[18],0%
same,%Inh,[19],0%
same,%Inh,[20]; [21],13%
